An excerpt weighted towards active compounds, which were near 6.2% of everything screened.
HT1080 IDH1KD tx: kills HT-1080 cells with IDH1 knockdown; AID 686971; Potency, µM (highest dose often 46.1 µM), for the others: at the top dose activity, negative = toxicity, hits mostly cytotoxic; 360,000 tested, 2% active; HT-1080 IDH1 knockdown viability, ATP luminescence, 48 h;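 note: 0% = DMSO wells and -100% = cell-free medium wells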
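In this qHTS, HT-1080 cells depleted of IDH1 are exposed for 48 h at 37 °C to compound titrations. Toxicity is scored from CellTiter-Glo luminescence, with DMSO as full viability and medium alone as none.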
HT1080NT lethal: kills 2HG-producing HT-1080-NT fibrosarcoma cells | HT-1080-NT fibrosarcoma viability, CellTiter-Glo ATP luminescence, 48 h | Potency, µM (doses to about 46.1 µM), for inactives: at the top dose activity, negative = less viability, most hits filed as cytotoxic | 360,000 tested, 1.6% active | AID 686970;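 note: NT is the 2HG producing partner of a matched IDH1 knockdown line; 0% = DMSO-treated cells and -100% = media-only wells without cells; nearly all actives have a fitted effect of over 55% in size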
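Toxicity toward the 2HG-producing NT line was scored as %Activity, normalised to DMSO and no-cell wells, from CellTiter-Glo luminescence after 48 hours' treatment.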
KB-3-1 tox: KB-3-1 parental cell cytotoxicity; Potency, µM (top dose mostly 46.1 µM), actives largely listed as cytotoxic; KB-3-1 viability, CellTiter-Glo ATP luminescence, 72 h; 400,000 tested, 1.4% active; note: % is set by controls: 0 for no effect and ±100 for the full control effect; nearly all actives have a fitted effect of over 60% in size
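Parental KB-3-1 adenocarcinoma cells in phenol-red-free DMEM with 10% FBS were pin-treated with compounds at several concentrations, incubated 72 h at 37 °C, and viability read by CellTiter-Glo luminescence; concentration-effect curves were fitted after normalization.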
ATXN2 expr inh: inhibitors of ATXN2 expression | HEK-293 ATXN2-luciferase reporter, luminescence, 24 h | Potency, µM (series often up to 57 µM), for inactives: top-dose activity change, negative = inhibition, most hits filed as inhibitors | 360,000 tested, 0.72% active; note: % is set by controls: 0 for no effect and ±100 for the full control effect; nearly all actives have a fitted effect of over 55% in size
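ATXN2-luciferase reporter cells (luciferase flanked by upstream and downstream ATXN2 gene portions) were treated 24 h at 37 °C with compounds at up to 57 uM. SteadyGlo luminescence gave expression; GF-AFC fluorescence gave viability.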
KB-V1 cytotox: kills drug-selected multidrug resistant KB-V1 cells; 400,000 tested, 3.4% active; Potency, µM (top dose mostly 46.1 µM), usual class: cytotoxic; KB-V1 MDR cells viability, CellTiter-Glo, 72 h; note: % is set by controls: 0 for no effect and ±100 for the full control effect; nearly all actives have a fitted effect of over 60% in size
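Compound-treated KB-V1 multidrug-resistant cells, 72 h, 37 degrees C; viability by CellTiter-Glo. Fitted qHTS curves give the values.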
S2 tox: viability counter-screen for ATXN expression inhibitors; Potency, µM (highest dose often 56.7 µM), actives largely listed as cytotoxic; S2 cells (HEK-293 line with an ATXN2-luciferase reporter) viability, CellTiter-Fluor protease fluorescence, 24 h; AID 651635; 400,000 tested, 0.49% active; note: nearly all actives have a fitted effect of over 40% in size
An asterisk follows results filed as active. Calls come from the whole dose curve; as a rule, active = well fitted curve in the direction sought with a large enough effect; inconclusive = small, poorly fitted or top-dose-only effect, or another doubt; inactive = no such curve, though single readings can be large; an effect the other way counts as inactive or inconclusive. Potency is the fitted concentration of half-maximal effect.

Results for O=C(NC1CC1)c1ccc(S(=O)(=O)NC2CCCCCC2)cc1 ?
HT1080 IDH1KD tx: -28%; HT1080NT lethal: -3%; KB-3-1 tox: inactive; ATXN2 expr inh: -2%; KB-V1 cytotox: 16µM*; S2 tox: inactive

What do the screens show for `CCC(C)C(NC(=O)C1CCC(C)CC1)C(=O)Nc1cc(OC)ccc1OC` (stereo not drawn)?
HT1080 IDH1KD tx: inconclusive; HT1080NT lethal: -27%; KB-3-1 tox: inactive; ATXN2 expr inh: -13%; KB-V1 cytotox: 2.6µM*; S2 tox: inactive

What do the screens show for `Cc1nn(CCCC(=O)Nc2cccc(F)c2)c(=O)c2c1sc1ccccc12`?
KB-3-1 tox: inactive; KB-V1 cytotox: inactive

What do the screens show for `CCOC(=O)C1CCCN(C(=O)Cc2ccc(OC)c(OC)c2)C1` (stereo not drawn)?
HT1080 IDH1KD tx: -1%; HT1080NT lethal: -2%; KB-3-1 tox: inactive; ATXN2 expr inh: 4%; KB-V1 cytotox: inactive; S2 tox: inactive

Results for Cc1cccc2cc(CN(C(=O)c3ccc(C(F)(F)F)cc3)C3CC3)c(N3CCC(O)CC3)nc12 ?
S2 tox: inactive

How did CCC1(C2CCN(Cc3ccccc3Cl)CC2)NC(=O)N(CC2COc3ccccc3O2)C1=O (stereo not drawn) do in these assays?
S2 tox: inactive

What do the screens show for `Cc1cc([N+](=O)[O-])nn1CCCC(=O)N1CCN(c2ccc(F)cc2)CC1`?
HT1080 IDH1KD tx: 1%; HT1080NT lethal: -5%; KB-3-1 tox: inactive; ATXN2 expr inh: -11%; KB-V1 cytotox: 18µM*; S2 tox: inactive

How did Cc1ccc(NC(=O)c2c(N3CCCC3=O)c3cc(C)ccc3n2C)c(C)c1 do in these assays?
KB-3-1 tox: inactive; ATXN2 expr inh: -5%; KB-V1 cytotox: inactive; S2 tox: inactive

Results for COc1ccc2c(c1)CCc1c(C(=O)Nc3ccc(F)c(Cl)c3)noc1-2 ?
KB-3-1 tox: inactive; ATXN2 expr inh: 3%; KB-V1 cytotox: inconclusive; S2 tox: inactive

What do the screens show for `Cc1cccc(C)c1C(O)c1ncc(-c2ccccc2C(F)(F)F)[nH]1` (stereo not drawn)?
HT1080 IDH1KD tx: 4%; HT1080NT lethal: -21%; KB-3-1 tox: inactive; ATXN2 expr inh: 0%; KB-V1 cytotox: inactive; S2 tox: inactive

Results for Cc1cnc(NC(=O)c2cccs2)s1 ?
HT1080 IDH1KD tx: -25%; HT1080NT lethal: -29%; KB-3-1 tox: inconclusive; ATXN2 expr inh: 32%; KB-V1 cytotox: inconclusive; S2 tox: inactive

How did CCOC(=O)N1CCN(C(=O)c2ccc(N(Cc3ccc(C)cc3)S(C)(=O)=O)cc2)CC1 do in these assays?
HT1080 IDH1KD tx: 1%; HT1080NT lethal: 3%; KB-3-1 tox: inactive; ATXN2 expr inh: 1%; KB-V1 cytotox: 18µM*; S2 tox: inactive

Results for O=C(NC1CCCCC1)C(c1cccc2ccccc12)n1c(=O)c(-c2cc3ccccc3[nH]2)nc2ccccc21 (stereo not drawn) ?
HT1080 IDH1KD tx: 18µM*; HT1080NT lethal: 21µM*; KB-3-1 tox: inactive; KB-V1 cytotox: inactive

What do the screens show for `COc1ccc(OC)c(NC(=O)Nc2cccc3ccccc23)c1`?
HT1080 IDH1KD tx: 9%; HT1080NT lethal: 2%; KB-3-1 tox: inactive; ATXN2 expr inh: -8%; KB-V1 cytotox: 7.3µM*; S2 tox: inactive

How did CC(=O)c1c(N2CCN(c3ccc(F)cc3)CC2)nc(=S)n(Cc2ccccc2)c1C do in these assays?
HT1080 IDH1KD tx: -25%; HT1080NT lethal: -18%; KB-3-1 tox: 23µM*; ATXN2 expr inh: -6%; KB-V1 cytotox: inconclusive; S2 tox: inactive

How did O=[N+]([O-])c1ccc(Cl)c(C2Nc3cccc4cccc(c34)N2)c1 do in these assays?
HT1080 IDH1KD tx: -5%; HT1080NT lethal: -25%; KB-3-1 tox: 10µM*; ATXN2 expr inh: inconclusive; KB-V1 cytotox: inconclusive; S2 tox: inconclusive

What do the screens show for `CCCCCOc1ccc(C(=O)OC(C)C(=O)NCc2ccco2)cc1` (stereo not drawn)?
HT1080 IDH1KD tx: 21µM*; HT1080NT lethal: inconclusive; KB-3-1 tox: inconclusive; ATXN2 expr inh: -3%; KB-V1 cytotox: inconclusive; S2 tox: inactive

How did Nc1ccccc1SCC(=O)Nc1nc(-c2ccccc2)cs1 do in these assays?
HT1080 IDH1KD tx: inconclusive; HT1080NT lethal: -8%; KB-3-1 tox: 4.1µM*; ATXN2 expr inh: 13%; KB-V1 cytotox: inconclusive; S2 tox: inactive

Results for COC1(C(F)(F)F)NC(=O)N(c2ccc(F)cc2)C1=O (stereo not drawn) ?
KB-3-1 tox: inactive; ATXN2 expr inh: 5%; KB-V1 cytotox: inactive; S2 tox: inactive

Results for Cc1ccc2[nH]c3c(c2c1)CCC3=O ?
HT1080 IDH1KD tx: -15%; HT1080NT lethal: 0%; KB-3-1 tox: inactive; ATXN2 expr inh: 43%; KB-V1 cytotox: inconclusive; S2 tox: inactive

Results for O=C(c1ccc(Br)cc1)c1cc(-c2ccccn2)c(N2CCOCC2)s1 ?
HT1080 IDH1KD tx: 7%; HT1080NT lethal: -2%; KB-3-1 tox: inactive; ATXN2 expr inh: -1%; KB-V1 cytotox: 4.1µM*; S2 tox: inactive

What do the screens show for `CCCCNC(=O)c1cc(-c2ccc(F)cc2)on1`?
HT1080 IDH1KD tx: inconclusive; HT1080NT lethal: inconclusive; KB-3-1 tox: 18µM*; ATXN2 expr inh: 28%; KB-V1 cytotox: 16µM*; S2 tox: inactive

Results for Cc1nc(C)c(-c2csc(Nc3cccc(O)c3)n2)s1 ?
HT1080 IDH1KD tx: inconclusive; HT1080NT lethal: inconclusive; KB-3-1 tox: inactive; ATXN2 expr inh: -3%; KB-V1 cytotox: inconclusive; S2 tox: inconclusive

What do the screens show for `CCOc1cccc2sc(N(CCN(C)C)C(=O)c3cc4ccccc4cc3OC)nc12`?
HT1080 IDH1KD tx: 21µM*; HT1080NT lethal: inconclusive; KB-3-1 tox: inactive; ATXN2 expr inh: 20µM*; KB-V1 cytotox: inactive; S2 tox: inconclusive

Results for Cc1[nH]c2ccccc2c1/C=C/C(=O)c1ccncc1 ?
HT1080 IDH1KD tx: -1%; HT1080NT lethal: -3%; KB-3-1 tox: inactive; ATXN2 expr inh: -19%; KB-V1 cytotox: inactive

What do the screens show for `CCOC(=O)c1c(C)oc2nc(C)nc(NCc3ccc(OC)cc3)c12`?
KB-3-1 tox: inactive; ATXN2 expr inh: 0%; KB-V1 cytotox: inactive; S2 tox: inactive

High-throughput results (PubChem BioAssay)
